This is one part of a sample in which hits are shown more often than they occur.
Giardia FBPA inh = qHTS Assay for Inhibitors of Fructose-1,6-bisphosphate Aldolase from Giardia Lamblia; A8B2U2; purified Giardia FBPA; Potency, µM (highest dose often 59.6 µM), without a hit: at the highest dose activity, negative = inhibition, usual class: inhibitors; 0.71% of 290,000 active; also: potency is read from the fitted curve at half-maximal effect; % is scaled to controls: 0 for no effect and ±100 for the full control effect; nearly all actives have a fitted effect of over 55% in size
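Giardia FBPA (40 nM reagent) was preincubated 10 min at RT with compound (up to 57.5 uM final), then substrate plus GAPDH/TPI/NAD/arsenate coupling system with diaphorase/resazurin was added; resorufin fluorescence (525/598 nm) was read after 20 min.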
CHX counter = Cycloheximide Counterscreen for Small Molecule Inhibitors of Shiga Toxin. cell reporter, cycloheximide protein synthesis inhibition counterscreen. max response, %. 12% of 300,000 active; in the data active = max response mostly above about 13%, no sharp cut-off; inactive = mostly below about 14%; also: read at 38.3 µM for the half of the compounds with a filed dose; 0% is about no effect
Shiga toxin inh = A qHTS for Small Molecule Inhibitors of Shiga Toxin; inhibition, % at 38.7 µM; Vero cells, Shiga toxin protein synthesis inhibition reporter; 9.2% of 290,000 active; in the data active = inhibition mostly above about 28%, no sharp cut-off; inactive = mostly below about 43%; also: 0% is about no effect
RE007 growth inh = qHTS Assay for Inhibitors of the HIV-1 protein Vpr; S. pombe RE007 Vpr strain, BacTiter-Glo ATP luminescence, 24 h; Potency, µM (doses to about 92.2 µM), without a hit: top-dose activity change, negative = less growth, hits mostly inhibitors; 0.21% of 360,000 active; active = well fitted falling curve with a large enough effect; inconclusive = small, poorly fitted or top-dose-only effect; inactive = no such curve, though single readings can be large or run the other way; also: potency is read from the fitted curve at half-maximal effect; % is scaled to controls: 0 for no effect and ±100 for the full control effect; nearly all actives have a fitted effect of over 50% in size
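Fission yeast RE007 carrying one integrated HIV-1 vpr copy, seeded at OD 0.01 in PMG+AL medium with 23 nL pinned compound. Grown 24 h at 30 degrees; viability read by BacTiter-Glo luminescence after 5 min.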
TbPYK inhibitor = qHTS of Trypanosoma Brucei Inhibitors | Potency, µM (series often up to 76.8 µM), without a hit: top-dose activity, negative = inhibition, hits mostly inhibitors | pyruvate kinase (Trypanosoma brucei), Q57TT1 | TbPYK enzyme, Kinase-Glo Plus ATP luminescence, 45 min | AID 624173, 2012 | 0.12% of 410,000 active; also: potency is read from the fitted curve at half-maximal effect; % is scaled to controls: 0 for no effect and ±100 for the full control effect; nearly all actives have a fitted effect of over 50% in size
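Luminescent Kinase-Glo Plus end-point after 45 min room-temperature reaction of T. brucei pyruvate kinase started with 130 uM ADP (final). Buffer TEA 50 mM pH 7.2 with KCl, MgCl2, BSA, Tween-20; titration-based qHTS with fitted concentration-effect curves.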
LmPK inhibitor = qHTS Assay for Inhibitors of Leishmania Mexicana Pyruvate Kinase (LmPK) | Q27686 | 0.37% of 290,000 active | purified LmPK, Kinase-Glo ATP luminescence, 1 h | Potency, µM (titrated, usually from 57.5 µM), for the others: top-dose activity change, negative = inhibition, usual class: inhibitors; also: potency is read from the fitted curve at half-maximal effect; % is scaled to controls: 0 for no effect and ±100 for the full control effect
Target sequence (Q27686 whole entry, looked up): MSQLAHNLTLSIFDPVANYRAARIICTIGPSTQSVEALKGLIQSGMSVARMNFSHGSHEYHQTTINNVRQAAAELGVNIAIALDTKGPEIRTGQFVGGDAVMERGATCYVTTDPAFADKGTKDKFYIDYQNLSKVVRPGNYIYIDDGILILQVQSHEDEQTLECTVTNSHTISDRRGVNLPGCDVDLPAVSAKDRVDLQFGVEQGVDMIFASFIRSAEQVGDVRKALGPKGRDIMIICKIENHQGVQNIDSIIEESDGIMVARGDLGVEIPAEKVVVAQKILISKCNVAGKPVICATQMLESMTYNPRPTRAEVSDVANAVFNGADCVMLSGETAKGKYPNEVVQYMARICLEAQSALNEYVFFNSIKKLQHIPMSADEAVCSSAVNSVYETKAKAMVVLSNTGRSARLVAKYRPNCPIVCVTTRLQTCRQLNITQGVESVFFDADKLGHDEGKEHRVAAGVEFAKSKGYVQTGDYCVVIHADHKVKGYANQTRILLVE
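ATP generated from ADP (0.1 mM) and PEP (0.5 mM) by 0.1 nM LmPK over 1 h at room temperature (pH 7.2 imidazole buffer) was detected by coupled luciferase luminescence. Values were normalized to uninhibited and no-enzyme wells.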
Numbers without * were called inactive; ? = inconclusive; . = no result shown; + = active, no number. Unless noted, calls follow the shape of the dose curve; as a rule, active = well fitted curve in the direction sought with a large enough effect; inconclusive = small, poorly fitted or top-dose-only effect, or another doubt; inactive = no such curve, though single readings can be large; an effect the other way counts as inactive or inconclusive.

SMILES	Giardia FBPA inh	CHX counter	Shiga toxin inh	RE007 growth inh	TbPYK inhibitor	LmPK inhibitor
COc1cc2c3cc1Oc1c(OC)c(OC)cc4c1[C@@H](Cc1ccc(OC(=O)c5ccc([N+](=O)[O-])cc5)c(c1)Oc1ccc(cc1)C[C@@H]3N(C)CC2)N(C)CC4	-13%	-4	7	.	.	.
Cc1ccc(C2CCN(C(=S)NC3CCCCC3)C2)cc1 (stereo not given)	0%	20*	70*	?	-6%	6%
Clc1cc(Br)ccc1OCCOCCOc1cccc2cccnc12	-1%	-2	-20	4%	-1%	1%
COc1ccc(C2=NOC(CN3C(=O)c4ccccc4S3(=O)=O)C2)cc1 (stereo not given)	1%	64*	125*	-12%	-1%	4%
CC(=O)Nc1ccc(NC(=O)CCn2nnc3ccccc32)cc1	-1%	10	16	-7%	-21%	1%
Cc1ccccc1CSc1nc2c(sc3ccccc32)c(=O)n1CCCC(=O)NCCCOC(C)C	.	.	.	.	-7%	.
Cc1ccc(NC(=O)C2CCN(S(=O)(=O)c3ccc4[nH]c(=O)ccc4c3)CC2)cc1C	.	.	.	.	-2%	.
Cc1ccc(C(=O)Nc2cccc(NC(=O)c3ccc(C)c([N+](=O)[O-])c3)n2)cc1[N+](=O)[O-]	-1%	0	7	7%	-4%	0%
CNc1ncc(C(=O)c2ccc(Cl)c(Cl)c2)s1	2%	38*	94*	?	4%	-4%
COC1=C(Nc2ccccc2OC)C(=O)c2ccccc2C1=O	?	12	20	1%	1%	-26%
COCCCN=C1NN=C(c2cc(C)n(-c3ccccc3F)c2C)CS1	-6%	19	50	9%	-18%	-4%
O=C(/C=C/c1ccc(Br)cc1)NC(=S)NNC(=O)c1ccco1	2%	7	17	-21%	1%	2%
CCC(C)(C)NC(=O)/C=C/c1ccccc1[N+](=O)[O-]	5%	5	-9	2%	5%	0%
Cc1ccc(/C=C2/NC(=O)N(Cc3ccccc3)C2=O)s1	-4%	55*	37	0%	?	4%
C=CCN1C(=O)N/C(=C/c2ccc(C)o2)C1=O	16µM*	-1	11	?	?	3%
NS(=O)(=O)c1ccc(NNC(=O)c2ccccc2C(=O)O)cc1	-17%	29*	89	3%	0%	4%
CCc1ccc(C(=O)Cn2ccsc2=N)cc1	-12%	54*	91*	?	-6%	-15%
COc1ccc(OC)c(-n2c(C)cc(C=O)c2C)c1	-1%	-4	1	-22%	-10%	-2%
CCOC(=O)c1cnc2ccc(OC(F)(F)F)cc2c1Nc1ccccc1C(=O)O	.	.	.	.	-5%	.
CN1CC(=O)N/C1=N/C(=O)Nc1cccc(Cl)c1	-12%	.	.	.	-7%	.
N/C(=N\O)c1ccc(NC(=O)c2ccc(Br)o2)cc1	5%	45*	81*	?	-15%	-8%
O=C(Nc1ccc2ccccc2c1)C(=O)C1C(=O)Nc2ccccc21 (stereo not given)	17%	32*	66*	.	.	-2%
Nn1c(-c2ccccn2)nnc1-c1ccccn1	0%	32*	57*	-9%	-8%	-16%
O=C(Nc1ccc(NC(=O)c2cccs2)cc1)c1ccco1	8%	31*	36	11%	-2%	-13%
O=C1COCC(=O)N1CCc1c[nH]c2ccccc12	-2%	8	22	-11%	0%	1%
O=C(Nc1ccc(Cl)c(Cl)c1)c1ccc2c(c1)OCO2	-7%	42*	98*	-10%	4%	0%
Cc1ccc(-c2cc(NC(=O)CCl)n(-c3ccccc3)n2)cc1	-25%	53*	62	?	?	9%
O=C1c2ccccc2C(=O)N1CCc1c[nH]c2ccccc12	-3%	48*	95*	-3%	-2%	1%
COc1ccc(/C=C2\CCc3ccccc3C2=O)cc1O	-2%	22*	42*	0%	1%	-14%
